According to PubChem BioAssay AID1159580 (chemical genetic matrix, 2015):
Hit rate of the full screen: of about 5,500 compounds, about 2,000 (36%) were called active. Not shown: some 18% with an inconclusive outcome. No stated cut-off is given here; in the data, active means normalized growth mostly below about 0.91 (no sharp cut-off); inconclusive means no clear call, values can overlap the other calls; inactive means mostly above about 0.92. Some of the results follow.

Assay: chemical genetic growth profiling, strain panel (AID 1159580);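 further: tested at 20 µM; growth read once vehicle control cultures reached saturation at 30 °C; 1 = growth at the plate median or of vehicle wells; lower values mean less growth of the strain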
Conditions: S. cerevisiae deletion strains, growth OD

Measured: normalized growth

CC(=O)Oc1c(-c2ccccc2)oc2c(CC=C(C)C)c3c(c(OC(C)=O)c2c1=O)C=CC(C)(C)O3
inactive: locus YAL021C, strain ccr4, active compounds read low 1.06 | locus YAL026C, strain drs2, active compounds read low 1.02 | locus YBL061C, strain skt5, active compounds read low 1 | locus YBR009C, strain hhf1, active compounds read low 1.09 | locus YBR021W, strain FUR4, active compounds read low 1.05 | locus YBR023C, strain chs3, active compounds read low 1.01 | locus YBR171W, strain sec66, active compounds read low 1.01 | locus YBR229C, strain ROT2, active compounds read low 0.923 | locus YBR231C, strain swc5, active compounds read low 1.02 | locus YBR279W, strain paf1, active compounds read low 0.995 | locus YCL011C, strain gbp2, active compounds read low 1.09 | locus YCL016C, strain dcc1, active compounds read low 1.05 | locus YCL029C, strain bik1, active compounds read low 1.01 | locus YCL061C, strain MRC1, active compounds read low 1.02 | locus YCL069W, strain vba3, active compounds read low 1.01 | locus YCR088W, strain abp1, active compounds read low 1.01 | locus YDL005C, strain med2, active compounds read low 1.01 | locus YDL035C, strain GPR1, active compounds read low 0.875 | locus YDL074C, strain BRE1, active compounds read low 0.93 | locus YDL101C, strain DUN1, active compounds read low 0.944 | locus YDL185W, strain tfp1, active compounds read low 1.07 | locus YDL192W, strain arf1, active compounds read low 1.01 | locus YDR001C, strain nth1, active compounds read low 1.01 | locus YDR069C, strain doa4, active compounds read low 1.01 | locus YDR137W, strain rgp1, active compounds read low 1.03 | locus YDR159W, strain sac3, active compounds read low 0.982 | locus YDR195W, strain ref2 0.986 | locus YDR297W, strain sur2, active compounds read low 1.04 | locus YDR318W, strain mcm21, active compounds read low 0.995 | locus YDR334W, strain swr1, active compounds read low 1 | locus YDR335W, strain msn5, active compounds read low 1.02 | locus YDR388W, active compounds read low 1.05 | locus YDR392W, strain spt3, active compounds read low 0.955 | locus YEL003W, strain gim4, active compounds read low 1.03 | locus YEL037C, strain rad23, active compounds read low 1.01 | locus YEL061C, strain CIN8 (second series), active compounds read low 1.01 | locus YER111C, strain swi4, active compounds read low 1 | locus YER155C, strain BEM2 (second series), active compounds read low 1.05 | locus YER155C, strain BEM2, active compounds read low 1 | locus YER167W, strain BCK2, active compounds read low 0.917 | locus YFR010W, strain ubp6, active compounds read low 1 | locus YGL078C, strain dbp3, active compounds read low 1.04 | locus YGL086W, strain mad1, active compounds read low 0.993 | locus YGL167C, strain pmr1, active compounds read low 0.993 | locus YGL173C, strain kem1, active compounds read low 0.998 | locus YGL227W, strain vid30, active compounds read low 1.01 | locus YGL240W, strain doc1, active compounds read low 1 | locus YGL253W, strain hxk2, active compounds read low 0.981 | locus YGR078C, strain PAC10, active compounds read low 0.898 | locus YGR135W, strain pre9, active compounds read low 1.1 | locus YHR013C, strain ard1, active compounds read low 0.989 | locus YHR027C, strain rpn1, active compounds read low 1.06 | locus YHR079C, strain IRE1 (second series), active compounds read low 1.06 | locus YHR142W, strain chs7, active compounds read low 1.03 | locus YIL125W, strain kgd1, active compounds read low 1.03 | locus YIR030C, strain dcg1, active compounds read low 1.06 | locus YJL092W, strain hpr5, active compounds read low 1.01 | locus YJL095W, strain BCK1, active compounds read low 0.926 | locus YJL115W, strain asf1, active compounds read low 1 | locus YJL129C, strain trk1, active compounds read low 1.02 | locus YJL134W, strain LCB3, active compounds read low 0.948 | locus YJL154C, strain vps35, active compounds read low 1.02 | locus YJL164C, strain tpk1, active compounds read low 1.03 | locus YJL166W, strain qcr8, active compounds read low 1.04 | locus YJL168C, strain set2, active compounds read low 1.03 | locus YJL187C, strain SWE1 (second series), active compounds read low 0.885 | locus YJL187C, strain SWE1, active compounds read low 1.05 | locus YKL009W, strain mrt4, active compounds read low 1.04 | locus YKL068W, active compounds read low 1.01 | locus YKL085W, strain MDH1 (second series), active compounds read low 1 | locus YKL085W, strain MDH1, active compounds read low 1 | locus YKL160W, strain elf1, active compounds read low 1 | locus YKR026C, strain gcn3, active compounds read low 1 | locus YLL001W, strain dnm1, active compounds read low 0.976 | locus YLR027C, strain aat2, active compounds read low 1.03 | locus YLR039C, strain RIC1, active compounds read low 0.891 | locus YLR102C, strain apc9, active compounds read low 1.06 | locus YLR221C, strain rsa3, active compounds read low 1.04 | locus YLR258W, strain gsy2, active compounds read low 1.03 | locus YLR262C, strain YPT6 (second series), active compounds read low 1.02 | locus YLR262C, strain YPT6, active compounds read low 0.874 | locus YLR268W, strain sec22, active compounds read low 1.05 | locus YLR320W, strain mms22, active compounds read low 0.999 | locus YLR330W, strain CHS5, active compounds read low 0.924 | locus YLR342W, strain FKS1, active compounds read low 1.05 | locus YLR357W, strain rsc2, active compounds read low 0.992 | locus YLR370C, strain arc18, active compounds read low 1.01 | locus YLR371W, strain rom2, active compounds read low 1.01 | locus YML120C, strain ndi1, active compounds read low 1.07 | locus YMR058W, strain fet3, active compounds read low 1.02 | locus YMR125W, strain sto1, active compounds read low 1.02 | locus YMR205C, strain PFK2, active compounds read low 1.01 | locus YMR223W, strain ubp8, active compounds read low 1.05 | locus YMR231W, strain pep5, active compounds read low 1 | locus YMR307W, strain GAS1, active compounds read low 0.818 | locus YNL067W, strain RPL9B, active compounds read low 0.988 | locus YNL071W, strain lat1, active compounds read low 1.02 | locus YNL209W, strain ssb2, active compounds read low 1.05 | locus YNL233W, strain BNI4, active compounds read low 0.915 | locus YNL248C, strain rpa49, active compounds read low 0.984 | locus YNL250W, strain rad50, active compounds read low 1.03 | locus YNL271C, strain bni1, active compounds read low 1.04 | locus YNL298W, strain CLA4, active compounds read low 1.04 | locus YNL307C, strain MCK1, active compounds read low 1.03 | locus YNL322C, strain KRE1 (second series), active compounds read low 1.05 | locus YNR049C, strain mso1, active compounds read low 1.01 | locus YNR052C, strain pop2, active compounds read low 1.07 | locus YOL012C, strain htz1 0.869 | locus YOR001W, strain rrp6, active compounds read low 1.01 | locus YOR069W, strain VPS5, active compounds read low 0.935 | locus YOR080W, strain dia2, active compounds read low 1.03 | locus YOR083W, strain WHI5, active compounds read low 1.06 | locus YOR106W, strain vam3, active compounds read low 1.08 | locus YOR184W, strain ser1, active compounds read low 1.07 | locus YOR265W, strain rbl2, active compounds read low 1.05 | locus YOR270C, strain vph1, active compounds read low 0.972 | locus YOR290C, strain snf2, active compounds read low 1.03 | locus YOR316C, strain cot1, active compounds read low 1.07 | locus YPL051W, strain arl3, active compounds read low 0.976 | locus YPL078C, strain atp4, active compounds read low 1.03 | locus YPL106C, strain sse1, active compounds read low 1.02 | locus YPR119W, strain clb2, active compounds read low 1.05 | locus YPR167C, strain met16, active compounds read low 1 | strain wtn01, active compounds read low 1.03
active: locus YAL030W, strain snc1, active compounds read low 1.09 [resistant] | locus YDL040C, strain nat1, active compounds read low 1.09 [resistant] | locus YDR101C, strain arx1, active compounds read low 1.09 [resistant] | locus YDR162C, strain NBP2, active compounds read low 0.828 | locus YDR502C, strain sam2, active compounds read low 1.11 [resistant] | locus YER015W, strain faa2, active compounds read low 1.08 [resistant] | locus YER016W, strain bim1, active compounds read low 1.1 [resistant] | locus YER110C, active compounds read low 1.11 [resistant] | locus YGL248W, strain PDE1, active compounds read low 0.845 | locus YGR252W, strain gcn5, active compounds read low 1.59 [resistant] | locus YHR094C, strain hxt1, active compounds read low 1.16 [resistant] | locus YHR129C, strain ARP1, active compounds read low 0.881 | locus YHR200W, strain rpn10, active compounds read low 1.09 [resistant] | locus YIL066C, strain RNR3, active compounds read low 0.788 | locus YIL073C, strain SPO22, active compounds read low 0.586 | locus YJL095W, strain BCK1 (second series), active compounds read low 1.09 [resistant] | locus YKL190W, strain CNB1, active compounds read low 0.906 | locus YKR001C, strain vps1, active compounds read low 1.21 [resistant] | locus YKR091W, strain srl3, active compounds read low 1.14 [resistant] | locus YLL026W, active compounds read low 1.07 [resistant] | locus YLL041C, strain sdh2, active compounds read low 1.09 [resistant] | locus YLR058C, strain SHM2, active compounds read low 0.891 | locus YLR384C, strain iki3, active compounds read low 1.1 [resistant] | locus YLR418C, strain cdc73, active compounds read low 1.17 [resistant] | locus YML016C, strain PPZ1, active compounds read low 0.874 | locus YML032C, strain rad52, active compounds read low 1.14 [resistant] | locus YML124C, strain tub3, active compounds read low 1.07 [resistant] | locus YMR078C, strain ctf18, active compounds read low 1.14 [resistant] | locus YMR129W, active compounds read low 1.12 [resistant] | locus YOL147C, strain pex11, active compounds read low 1.09 [resistant] | locus YOR061W, strain CKA2, active compounds read low 0.782 | locus YOR070C, strain gyp1, active compounds read low 1.16 [resistant] | locus YOR136W, strain idh2, active compounds read low 1.11 [resistant] | locus YOR144C, strain elg1, active compounds read low 1.08 [resistant] | locus YPL240C, strain hsp82, active compounds read low 1.1 [resistant] | locus YPR141C, strain kar3, active compounds read low 1.09 [resistant] | locus YPR163C, strain tif3, active compounds read low 1.14 [resistant]
